Assay outcomes from PubChem.
NSD2 block: inhibitors of human NSD2, primary screen, biochemical, plate reader, single point; Histone-lysine N-methyltransferase NSD2 (Homo sapiens), O96028; inhibition, % at 12.5 µM; NSD2-SET H3K36me1 DELFIA fluorescence; AID 624260, 2012; hit rate 0.07% among 44,000; in the data active = inhibition above about 54%, passing the limit was not always enough;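 note: inhibitors reduce the monomethyl H3K36 fluorescence signal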
Hits are given with their value. The sample as a whole holds a higher share of hits than the screen did.

`Clc1nc(Cl)c2cc(Br)ccc2n1` gave NSD2 block inactive.
COC(=O)CCCCCCC(=O)N/N=C/c1cc(OC)c(OC)cc1[N+](=O)[O-] was read as NSD2 block inactive.
Screening Cn1cc(/C=N/NC(=O)c2cccc(C(=O)NO)c2)c2ccccc21 returned NSD2 block inactive.
Screening CC(=O)c1c(O)cc(O[C@@H]2O[C@H](CO)[C@@H](O)[C@H](O)[C@H]2O)cc1O returned NSD2 block inactive.
`COc1cc(/C=N/NC(=O)CCCCCC(=O)Nc2ccccc2O)c(Br)cc1O` gave NSD2 block inactive.
O=C(O)CCCCCCC(=O)N/N=C/CCC1CCCCC1 was read as NSD2 block inactive.
`Cc1nc(-c2ccccc2)sc1-c1nnc(-c2cccc3ccccc23)o1` gave NSD2 block inactive.
Cc1ccc(/C=N/NC(=O)CCCCCC(=O)NO)o1 was read as NSD2 block inactive.
O=C(NO)c1cccc(C(=O)N/N=C/c2cccc(O)c2O)c1 was read as NSD2 block inactive.
`C=CCOc1ccccc1/C=N/NC(=O)c1ccccn1` gave NSD2 block inactive.
COc1ccc(NCc2ccc(C(=O)Nc3ccccc3N)cc2)cc1OC was read as NSD2 block inactive.
`CCOc1cc(/C=N/NC(=O)c2ccc(C(=O)NO)cc2)ccc1O` gave NSD2 block inactive.
`CC(C)=CCc1cc(O[C@@H]2O[C@H](CO)[C@@H](O)[C@H](O)[C@H]2O)cc(CC=C(C)C)c1C(O)C(=O)O` (some centres undefined) gave NSD2 block 60.6.
Screening COc1cc(CO)ccc1OC(C)=O returned NSD2 block inactive.
Screening O=C(CCCCCCC(=O)Nc1ccccc1O)N/N=C/c1ccc(OCc2ccccc2)cc1O returned NSD2 block inactive.
Screening O=c1cc(-c2ccc(O[C@@H]3O[C@H](CO)[C@@H](O)[C@H](O)[C@H]3O)cc2)oc2cc(O)cc(O)c12 returned NSD2 block inactive.
`O=C(CCCCCC(=O)Nc1ccccc1O)N/N=C/c1ccc[nH]1` gave NSD2 block inactive.
`C[C@@H](O)[C@@H](O)[C@@H](O)C/C=N/NC(=O)c1ccccn1` gave NSD2 block inactive.
Cc1ccc(NCc2ccc(C(=O)Nc3ccccc3[N+](=O)[O-])cc2)cc1C was read as NSD2 block inactive.
Screening CCOC(=O)[C@H](Cc1ccccc1)NC(=O)CN=[N+]=[N-] returned NSD2 block inactive.
Screening COc1ccc(COCC23N=C4SCc5ccccc5CN4[C@H](c4ccccc4O2)[C@H]3CO[Si](C)(C)C(C)(C)C)cc1 returned NSD2 block inactive.
COc1cc(/C=C/C(=O)NCCSc2c[nH]c3ccccc23)cc(OC)c1OC was read as NSD2 block inactive.
Screening CC(C)(C)/C=N/NC(=O)CCCCCCC(=O)NO returned NSD2 block inactive.
Screening O=C(O)CCCCCCC(=O)N/N=C/c1ccc(C(F)(F)F)cc1 returned NSD2 block inactive.
O=C(CCCCCC(=O)N/N=C/c1ccc([N+](=O)[O-])s1)NO was read as NSD2 block inactive.
O=C(N/N=C/c1ccc(OCCO)cc1)c1ccccc1O was read as NSD2 block inactive.
Screening O=C(N[C@H](COC(=O)[C@H](Cc1ccccc1)NC(=O)c1ccccc1)Cc1ccccc1)c1ccccc1 returned NSD2 block inactive.
Screening COc1cc(O[C@@H]2O[C@H](CO)[C@@H](O)[C@H](O)[C@H]2O)cc(OC)c1OC returned NSD2 block inactive.
Screening CCN(CC)CCOc1ccc(/C(=C(\Cl)c2ccccc2)c2ccccc2)cc1 returned NSD2 block inactive.
`CCCCN1C(=O)[C@H]2Cc3c([nH]c4ccccc34)[C@H](c3ccc(OC)cc3)N2C1=O` gave NSD2 block inactive.
For O=C(N/N=C/c1ccc(O)c2ccccc12)c1ccccc1O the results were NSD2 block inactive.
Screening Oc1ccc(CCCc2ccc3c(c2)OCO3)c(O)c1 returned NSD2 block inactive.
Screening C=C(C)[C@@]12O[C@@H]1[C@@]1(C)C(=CC2=O)CC[C@@H](O)[C@@H]1C returned NSD2 block inactive.
For O=C(NO)c1ccc(C(=O)N/N=C/c2cc(Br)cc([N+](=O)[O-])c2O)cc1 the results were NSD2 block inactive.
CC1(C)CC[C@]2(C(=O)O[C@@H]3O[C@H](CO)[C@@H](O)[C@H](O)[C@H]3O)CC[C@]3(C)C(=CCC4[C@@]5(C)C[C@@H](O)[C@H](O)[C@@](C)(CO)C5[C@H](O)C[C@]43C)C2C1 (some centres undefined) was read as NSD2 block inactive.
Screening CN1CCN(NC(=O)CN2C(=O)S/C(=C/c3ccc(Cl)cc3)C2=O)CC1 returned NSD2 block inactive.
`O=C(NO)c1cccc(C(=O)N/N=C/c2ccc(O)c(O)c2O)c1` gave NSD2 block 63.
`CC(=O)O[C@@H]1CC2C(C)(C)C(=O)C3OC3[C@]2(C)C2CC[C@@]3(C)[C@H](c4ccoc4)OC(=O)C4OC43[C@@]21C` (some centres undefined) gave NSD2 block inactive.
`Cc1ccc(/C=N/NC(=O)CCCCCC(=O)Nc2ccccc2O)o1` gave NSD2 block inactive.
O=C(NO)c1cccc(C(=O)N/N=C/c2ccc3c(c2)OCCO3)c1 was read as NSD2 block inactive.
Screening C=C1C(=O)O[C@H]2C1CCC(C)=C1C(=O)C=C(C)[C@@H]12 (some centres undefined) returned NSD2 block inactive.
`CC1(C)CC[C@]2(C(=O)O[C@@H]3O[C@H](CO)[C@@H](O)[C@H](O)[C@H]3O)CC[C@]3(C)C(=CCC4[C@@]5(C)C[C@@H](O)[C@H](O)C(C)(C)C5CC[C@]43C)C2[C@@H]1O` (some centres undefined) gave NSD2 block inactive.
For COC(=O)[C@@H](O)[C@H]1[C@@]2(C)C[C@]3(O)C4[C@@H](O[C@]56CC(=O)O[C@@H](c7ccoc7)[C@@]5(C)CCC([C@]46O)[C@]13C)[C@H]2O (some centres undefined) the results were NSD2 block 76.
For O=c1c(O[C@@H]2O[C@H](CO)[C@@H](O)[C@H](O)[C@H]2O)c(-c2ccc(O)c(O)c2)oc2cc(O)cc(O)c12 the results were NSD2 block inactive.
For O=C(N/N=C/[C@H](O)[C@H](O)[C@@H](O)[C@@H](O)CO)c1ccccc1O the results were NSD2 block inactive.
CC1(C)[C@H]2CC=C(/C=N\NC(=O)c3cccc(C(=O)NO)c3)[C@@H]1C2 was read as NSD2 block inactive.
For O=c1c(O[C@@H]2O[C@H](CO)[C@@H](O)[C@H](O)[C@H]2O)c(-c2ccc(O)cc2)oc2cc(O)cc(O)c12 the results were NSD2 block inactive.
`CN1C(=O)N[C@@H]2c3ccccc3O[C@@]1(C)[C@@H]2CO[Si](C)(C)C(C)(C)C` gave NSD2 block inactive.
For CC(C)=CCc1c(O)c(CC=C(C)C)c2c(c1O)C(=O)CC(c1ccc(O)cc1O)O2 (centres undefined) the results were NSD2 block inactive.
For O=C1N(O)C2(C=CCCC2)/C(=N/O)C12CCCCC2 (centres undefined) the results were NSD2 block inactive.
Screening O=C(O)CCCC[C@@H]1SC[C@@H]2NC(=O)N[C@@H]21 returned NSD2 block 104.9.
Screening O=c1c(O[C@@H]2O[C@H](CO)[C@H](O)[C@H](O)[C@H]2O)c(-c2cc(O)c(O)c(O)c2)oc2cc(O)cc(O)c12 returned NSD2 block 85.3.
`C=CCOc1ccccc1/C=N/NC(=O)CCCCC(=O)NO` gave NSD2 block inactive.
